An excerpt weighted towards active compounds, which were near 10% of everything screened.
MCF10A rereplic: DNA re-replication induction in MCF 10a cells; MCF 10A DNA re-replication, Hoechst nuclear intensity, 48 h; Potency, µM (highest dose often 46.1 µM), usual class: activators; 2.9% of 350,000 active; AID 624296; note: nearly all actives have a fitted effect of over 50% in size
SW480 rerep: DNA re-replication induction in SW480 cells | SW480 DNA re-replication, Hoechst DNA content imaging, 48 h | Potency, µM (top dose mostly 46.1 µM), usual class: activators | 1.8% of 340,000 active; note: nearly all actives have a fitted effect of over 55% in size
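First, 250 cells per well were seeded. Next, compound or vehicle (23 nL) was pinned in, plates sat 48 hr at 37 C. Finally Hoechst was added for 40 min before fluorescence scanning.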
KB-V1 MDR tox: kills drug-selected multidrug resistant KB-V1 cells; KB-V1 MDR cells viability, CellTiter-Glo, 72 h; Potency, µM (series often up to 46.1 µM), most hits filed as cytotoxic; 3.4% of 400,000 active; note: nearly all actives have a fitted effect of over 60% in size
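Compound-treated KB-V1 multidrug-resistant cells, 72 h, 37 degrees C; viability by CellTiter-Glo. Fitted qHTS curves give the values.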
Gal4-VP16 FLuc: inhibits Gal4-VP16 luciferase reporter, ROR gamma counter-screen; Potency, µM (series often up to 53.6 µM), hits mostly inhibitors; 3.5% of 310,000 active; Drosophila S2 Gal4-VP16 UAS-luciferase, luminescence, 20 h;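 note: Gal4-VP16 expression switched on by copper sulfate through the metallothionein promoter; nearly all actives have a fitted effect of over 50% in size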
KB-3-1 cytotox: KB-3-1 parental cell cytotoxicity; KB-3-1 viability, CellTiter-Glo ATP luminescence, 72 h; Potency, µM (series often up to 46.1 µM), hits mostly cytotoxic; 1.4% of 400,000 active; note: nearly all actives have a fitted effect of over 60% in size
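Cells are dispensed, compounds pinned in, plates held at 37 °C for 72 h, then CellTiter-Glo is added and luminescence read after 10 minutes. Cell line: parental KB-3-1 in phenol-red-free DMEM, 10% FBS.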
RORgamma inh: ROR gamma (mouse) transcription inhibition | P51450 | Drosophila S2 Gal4-RORgamma UAS-luciferase reporter, 20 h | Potency, µM (titrated, usually from 53.6 µM), hits mostly inhibitors | 5.4% of 310,000 active | AID 2551; note: nearly all actives have a fitted effect of over 60% in size
Target sequence (P51450 whole entry, looked up, the tested form may be a part): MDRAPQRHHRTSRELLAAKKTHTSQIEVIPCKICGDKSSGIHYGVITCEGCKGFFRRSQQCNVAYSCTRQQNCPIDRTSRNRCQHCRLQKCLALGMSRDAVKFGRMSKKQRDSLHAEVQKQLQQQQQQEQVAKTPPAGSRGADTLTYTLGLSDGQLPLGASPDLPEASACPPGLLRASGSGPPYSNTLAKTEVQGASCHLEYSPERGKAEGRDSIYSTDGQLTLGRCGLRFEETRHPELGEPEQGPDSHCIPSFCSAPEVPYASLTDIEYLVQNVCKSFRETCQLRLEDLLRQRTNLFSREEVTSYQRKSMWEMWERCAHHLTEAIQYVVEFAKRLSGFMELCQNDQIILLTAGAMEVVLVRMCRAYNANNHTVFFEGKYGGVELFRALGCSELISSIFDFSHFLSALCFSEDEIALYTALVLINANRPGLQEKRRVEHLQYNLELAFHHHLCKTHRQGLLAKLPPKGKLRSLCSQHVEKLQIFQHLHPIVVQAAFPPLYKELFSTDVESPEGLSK
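Drosophila S2 cells stably expressing Gal4-DBD/mouse RORγ fusion under metallothionein promoter plus UAS-luciferase; compound 1 h, then 700 uM CuSO4 induction for 20 h at ambient temperature; inhibition read as reduced luminescence.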
Hits are given with their value; – = inactive; ? = inconclusive; · = no result given; [ ] = dose if it differs, or a comment. Calls come from the whole dose curve; as a rule, active = well fitted curve in the direction sought with a large enough effect; inconclusive = small, poorly fitted or top-dose-only effect, or another doubt; inactive = no such curve, though single readings can be large; an effect the other way counts as inactive or inconclusive.

SMILES	MCF10A rereplic	SW480 rerep	KB-V1 MDR tox	Gal4-VP16 FLuc	KB-3-1 cytotox	RORgamma inh
O=C(NC(=S)Nc1ccc(O)cc1)c1ccccc1Cl	–	–	–	–	–	–
Cc1[nH]n(-c2ccccc2)c(=O)c1N=Nc1c(Cl)cccc1Cl	–	–	–	?	–	13µM
O=[N+]([O-])c1ccc(O)c(C=NNc2ccc(S(=O)(=O)O)cc2)c1	–	–	–	·	–	·
Cc1cccc2cc(/C=N/NC(=O)c3ccccc3O)c(Cl)nc12	7.31µM	·	?	?	–	10µM
CCOC(=O)c1c(C)[nH]c(C(=O)COC(=O)c2oc3ccc(OC)cc3c2C)c1C	–	–	10.3µM	–	16.4µM	–
C/C(=N\NC(=O)C1CCCN(S(=O)(=O)c2ccccc2)C1)c1ccccn1 (centres undefined)	?	–	?	5µM	?	2.8µM
CN(C)S(=O)(=O)Nc1ccc(-c2cn3ccsc3n2)cc1	·	·	?	·	–	·
COc1ccc(-c2nnc(NC(=O)c3ccccc3C)o2)cc1	–	–	–	0.79µM	?	0.63µM
Cc1ccc(OCC(=O)NNC(=S)NC(=O)C2CCCCC2)c(C)c1	–	–	–	–	?	10µM
O=C(COc1ccccc1)NNC(=S)NC(=O)c1ccccc1	–	–	–	11.2µM	–	6.31µM
O=C(Nc1ccc2c(c1)OCO2)c1cc(C2CCCCN2C(=O)CCCc2ccccc2)on1 (centres undefined)	·	·	–	·	–	·
Cc1nc2sc(C(N)=O)c(N)c2c(-c2ccc(Br)cc2)c1C(=O)Nc1ccc(Cl)cc1	·	·	?	·	–	·
CCCCCCCCCCCCCCCC[N+](C)(C)Cc1ccc(F)cc1	14.6µM	?	–	·	?	·
Cc1ccc(CNc2ncnc3onc(-c4ccc(F)cc4)c23)cc1	·	·	–	·	?	·
C/C(=N\O)c1ccc(Cl)c(Cl)c1	–	–	?	–	?	–
CC(C)C(NC(=O)c1ccccc1)C(=O)N1CCN(C/C=C/c2ccccc2)CC1 (centres undefined)	–	–	–	·	–	·
COc1ccc(-c2cc(C(F)F)n3ncc(C(=O)Nc4cc(OC)ccc4OC)c3n2)cc1	·	·	–	·	–	·
CN(C)C(CNC(=O)c1cc(S(=O)(=O)N(C)c2ccc(F)cc2)ccc1Cl)c1cccs1 (centres undefined)	–	–	4.1µM	·	?	·
O=C(/C=C/c1ccc(Cl)cc1)Nc1cccc([S+](=O)([O-])Nc2ccccc2F)c1	·	·	–	·	–	·
Cc1cccnc1Nc1nc(-c2ccccn2)cs1	9.2µM	?	4.1µM	?	1.5µM	0.022µM
Oc1cccc(/C=N\Nc2nncc(-c3ccccc3)n2)c1	?	–	–	?	–	–
Cc1sc2ncnc(N3CCN(S(=O)(=O)c4ccc(C(C)(C)C)cc4)CC3)c2c1C	?	–	–	·	20.6µM	·
COc1ccc(S(=O)(=O)Cc2ccccc2)cc1N	?	6.51µM	?	–	?	?
CCC(C)NCCCOc1cc(Cl)ccc1Cl (centres undefined)	–	–	–	–	–	–
O=C(N/N=C/c1ccc(-c2ccccc2Cl)o1)c1ccccc1	29.1µM	?	?	7.94µM	?	3.55µM
SMILES	MCF10A rereplic	SW480 rerep	KB-V1 MDR tox	Gal4-VP16 FLuc	KB-3-1 cytotox	RORgamma inh
COc1ccc(-c2sc(N)nc2-c2ccccc2)cc1	·	·	–	·	–	·
O=[N+]([O-])c1ccc(NN=Cc2ccccc2)nc1	–	?	–	·	–	·
NNC(=O)/C(=N/Nc1ccccc1)S(=O)(=O)c1ccc(Cl)cc1	?	?	–	?	18µM	?
Cc1ccc(-c2nnnn2-c2ccc(C)cc2)cc1	–	–	–	–[10 µM]	–	–
Cc1nonc1NC(=O)CSc1nc(CCC2CCCC2)nc2ccccc12	7.3µM	–	–	–	–	–
COc1ccc(OCc2nnc3n2N=C(c2ccccc2)CS3)cc1	·	·	–	·	–	·
COCCn1c(N)c(S(=O)(=O)c2cccs2)c2nc3ccccc3nc21	23µM	–	–	–	–	–
Cc1ccc(S(=O)(=O)/N=C(\N)Nc2nc(C)c3cc(C)c(C)cc3n2)cc1	–	–	–	–	–	–
CCN(CC)C(=O)CSc1nc2c(sc(=S)n2-c2ccccc2)c(=O)[nH]1	0.65µM	–	?	–	–	–
COc1ccc(-c2cc(C(F)(F)F)nc(SCC(=O)NCCc3ccccc3)n2)cc1OC	·	·	–	·	–	·
CCOC(=O)c1c(NC(=O)COc2ccccc2)sc2c1CC(C)(C)NC2(C)C	–	–	?	–	?	–
O=[N+]([O-])c1cccc(S(=O)(=O)N2CCC(c3nc(-c4ccncc4)no3)CC2)c1	–	–	–	–	–	–
O=c1[nH]c2ccc(NCc3ccccc3F)cc2[nH]1	·	·	–	·	–	·
CCc1ccc(S(=O)(=O)Nc2ccc(O)c3c(=O)cc(-c4ccccc4Cl)oc23)cc1	–	–	–	–	–	–
CS(=O)(=O)c1sc(C#N)c2c1C(=O)CC(c1ccccc1)C2 (centres undefined)	?	–	–	4.5µM	–	4.5µM
CC(C)(C)n1nnnc1C(c1cccc(C(F)(F)F)c1)N1CCOCC1 (centres undefined)	–	–	–	–	–	–
CCOc1cc(Br)ccc1S(=O)(=O)NCc1ccccc1	–	–	14.6µM	–	–	–
CS(=O)(=O)c1ncc(Cl)c(C(=O)Nc2ccc(N3CCOCC3)cc2)n1	–	10.3µM	–	3.16µM	–	3.16µM
CC(=O)c1cc2c(cc1NC(=O)Cn1nc(-c3ccc(C)cc3)ccc1=O)OCO2	?	–	9.2µM	–	23.1µM	–
CCCN1CCC(=O)N(C(CSc2ccc(Br)cc2)c2ccccc2)CC1 (centres undefined)	·	·	·	–	·	–
COc1cc(-c2onc3ccc(Br)cc23)cc(OC)c1OC	?	18.4µM	2.06µM	–	5.17µM	–
COc1ccc(OC)c(NC(=S)NC(=O)c2ccc(Br)o2)c1	–	–	?	?	–	3.98µM
c1ccc2c(c1)ccc1cc3c(ccc4ccccc43)cc12	·	·	·	–	·	–
CCc1ccc2oc(C(=O)Nc3cccc(Cl)c3C)cc(=O)c2c1	·	·	–	·	–	·
COc1cc(NCc2ccccc2O)c2ncccc2c1	21µM	–	–	–	–	–
